Screens (PubChem)
mHTT-CaM PPI inh = disrupts binding of mutant huntingtin to calmodulin | inhibition, % at 15 µM | actives 3.6% (n = 190,000) | P42858 | AlphaScreen His-mHTT/GST-CaM binding, luminescence;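 further: 0% = both proteins with DMSO and 100% = one protein alone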
Pf apPOL block = Pf-apPOL DNA polymerase inhibition. actives 0.25% (n = 210,000). Recombinant Pf-apPOL, molecular beacon fluorescence, 1.5 h. inhibition, % at 10 µM. AID 1794808
Numbers without * were called inactive; · = no result shown; + = active, no number. Most compounds without a hit are left out; they make up all but 3.5% or so of the library. No stated cut-off is given here; in the data, active means inhibition above about 50%; inactive means the rest.

SMILES	mHTT-CaM PPI inh	Pf apPOL block
C=CCNC(=O)CN(c1ccc(Cl)c(Cl)c1)S(C)(=O)=O	0	-3
CC(C)(C)n1nc2c(c1NC(=O)CCc1ccccc1)CSC2	3	0
CC(O)c1nc2ccc(S(=O)(=O)c3ccc4nc(C(C)O)[nH]c4c3)cc2[nH]1 (centres undefined)	-5	-21
CC(C)NC(=O)c1csc(COc2ccccc2)n1	-14	-4
CCN(CC)S(=O)(=O)c1ccc2[nH]cc(C(=O)NCCCN3CCCC3=O)c(=O)c2c1	51*	-24
COc1c(Cl)cnn(-c2ccccc2)c1=O	-2	-4
O=c1c2c(nc3cc[nH]n13)CN(S(=O)(=O)c1ccccc1Cl)CC2	-3	4
CCOc1ccc(CN2CCCC2c2cc(C(C)C)no2)cc1 (centres undefined)	-13	-2
COc1ccc(CCNC(=O)CC23CC4CC(C2)CC(c2ccccc2)(C4)C3)cc1OC	20	-4
Nc1ccc2nc(/C=C/c3nc4ccc(N)cc4[nH]3)[nH]c2c1	53*	80*
CC(=O)NC1=NN(C(C)=O)C2(S1)C(=O)N(C(C)=O)c1ccc(Br)cc12 (centres undefined)	52*	2
CC(C)CC1C(=O)N(Cc2cn(CC3CCCCC3)nn2)CCS(=O)(=O)N1Cc1ccc(-c2ccncc2)cc1 (centres undefined)	65*	-2
COc1cccc(NC(=O)c2ccnc(N3CCC(C(=O)Nc4ccc(F)cc4)CC3)c2)c1	-3	1
COc1ccc(CNC(=O)NCCC(O)C(C)(C)C)cc1 (centres undefined)	-16	-6
O=[N+]([O-])c1ccc(O)c(C2=NNC(c3ccncc3)C2)c1 (centres undefined)	30	-2
O=C(NCC(O)C1CCCCC1)C1(c2cccs2)CCCC1 (centres undefined)	-9	0
COCC(=O)Nc1ccc(Nc2ccccc2)cc1	47	-13
CC1C(c2ccc(N(C)C)cc2)NC(c2ccc(N(C)C)cc2)C(C)C1O (centres undefined)	17	-9
CN(C)c1ccc(/C=N/NC(=S)N/N=C/c2ccc(N(C)C)cc2)cc1	+	·
Cc1ccc(C2=NC3(CCN(C)CC3)NC(c3cc(Br)ccc3O)C2)cc1 (centres undefined)	26	-3
COc1ccc(NC(=O)COc2ccccc2)c2ccccc12	-24	74*
CCC1=NN(C(=O)c2cccc(C)c2O)C(O)(c2ccc(Br)cc2)C1 (centres undefined)	87*	-4
COc1cccc(C(=O)N2CCN(C(=O)c3ccc(-c4ccccc4)cc3)CC2)c1OC	52*	6
Cc1nc(N)sc1-c1csc(Nc2cccc(C(=O)O)c2)n1	30	-2
O=C(Nc1ccc2c(c1)OCO2)C(=O)NC(c1ccccc1)c1ccccc1	-8	-7
SMILES	mHTT-CaM PPI inh	Pf apPOL block
CC12CC3(C)CC(C)(C1)CC(C(=O)Nc1ccc(C45CC6CC(CC(C6)C4)C5)cc1)(C2)C3	2	-3
CS(=O)(=O)c1ccc(-c2nnc(SCc3ccc([N+](=O)[O-])cc3)o2)cc1	-4	-1
COc1ccc(/C=C2\C=C(c3ccccc3)N(c3ccc(C(=O)O)cc3)C2=O)cc1	33	0
NC(=O)CSc1ccc(-c2ccccn2)nn1	100*	-4
O=C(Nc1cccc(NC(=O)c2ccc(I)o2)c1)c1cccc(Cl)c1	15	-7
Cc1ccnc(NC(c2ccncc2)c2ccc3cccnc3c2O)c1 (centres undefined)	100*	5
Cc1cc(NS(=O)(=O)c2ccc(NC(=O)c3ccc(C)c(Br)c3)cc2)no1	2	-6
COc1ccc(C2(CNC(=O)c3cc(-c4ccccc4)n[nH]3)CCOCC2)cc1	5	-6
Cc1cc(C)c(-n2c(O)c(C=C3C=Nc4ccccc43)c(=O)[nH]c2=O)c(C)c1	100*	2
CCc1onc(C)c1C1CCCN1C(=O)Nc1ccc(Br)cc1F (centres undefined)	-5	2
CCOc1ccc(NC(=O)c2cccc3ccccc23)c([N+](=O)[O-])c1	63*	-2
C=CCNC(=O)c1cc2c(=O)n3ccccc3nc2n(C2CCCC2)c1=N	5	-10
Cc1ccc(/C=C/NC(=O)c2ccco2)cc1C	77*	-4
CN1C(=O)CCc2cc(NC(=O)Oc3ccccc3)ccc21	-20	-42
CC1=NN(c2ccc(Cl)c(Cl)c2)C(=O)/C1=C/c1ccc(-c2ccc3c(c2)C(=O)OC3)o1	38	-9
Cc1ccc(/C=C2\Sc3ccccc3C2=O)cc1[N+](=O)[O-]	14	2
CCCCC[C@@H](C)N1C[C@H](COCc2ccccc2)Oc2cc(N3CC[C@@H](O)C3)ccc2S1(=O)=O	58*	-8
CCOc1ccc(C2=C(CN3CCOCC3)C(c3ccccc3)c3ccccc3O2)cc1 (centres undefined)	15	-1
C=CCn1cnc2c1c(=O)n(C(C)C)c(=O)n2-c1cccc(C)c1	-3	-5
